Here are results for 104 compounds from ChEMBL document CHEMBL4513216, “Probing the Open Global Health Chemical Diversity Library for Multistage-Active Starting Points for Next-Generation Antimalarials” (ACS Infect Dis, 2020).

The whole screen tested about 65,000 compounds, of which about 2,100 (3.2%) showed an effect of 50% or more. The median lay at about -52%. The full list was thinned out, with strong results kept by preference.

The subject of the test is Plasmodium falciparum. The experiment in a line: Screen against P. falciparum Asexual Blood Stage (ABS), at 5uM. Type of test: functional, Dd2. The settings on record: tested at 5 uM.
In the case of `CCN1CCN(c2ccc(C(=O)NCCOC)cc2F)CC1`, the INHIBITION is recorded as -56%.
Regarding `O=C(c1ccc(F)c(Cl)c1)N1C[C@H]2CC[C@@H](C1)N(Cc1ccccc1)C2`, the INHIBITION is recorded as 74.1%.
Turning to `CCCNc1cc(-c2c[nH]nc2C2CCN(C(=O)C3CCC3)C2)ccn1` (centres undefined), the INHIBITION was 92.5%.
On to `CC(NCC1CCN(CCO)CC1)c1ccc(C(F)(F)F)cc1` (centres undefined), for which the INHIBITION is reported as 89.1%.
For `CCOc1ccc(Cl)cc1C1CCCN1` (centres undefined) the value was 87.7%.
Then `CN(Cc1ccccn1)C1CCC[C@@H]2CN(CC3CC3)C[C@H]12` (some centres undefined), with 69.5%; and `Cc1cc2c(c(-c3c[nH]c(C)n3)c1)OC(CN)C2` (centres undefined), with 80.1%; and `Cc1ccc(-c2nc(CNC(C)CCO)[nH]c2-c2ccccn2)cc1` (centres undefined), with 86%.
For `O=C1CSC(c2ccsc2)c2c(n(C3CCCC3)[nH]c2=O)N1` (centres undefined) the value was -94.4%.
As to `CCOC[C@@H]1CC[C@H]2[C@H](CCN2Cc2c(C)noc2C)O1`, the INHIBITION is -96.4%.
Turning to `CCN1CCC12CCN(C(=O)c1cc(C)on1)C2` (centres undefined), the INHIBITION turned out to be -10.1%.
On to `O=C(c1ccoc1)N1CCC2(CC1)C(=O)N(CC1CC1)c1ccccc12`, for which the INHIBITION is reported as 74.7%.
In the case of `Fc1ccc(CN2CCO[C@H]3[C@H](Oc4ccccn4)CC[C@@H]32)cc1`, the INHIBITION was -29%.
Then `c1cnc(N2C[C@H]3CC[C@@H](C2)N(Cc2ccsc2)C3)nc1`, with -21%; and `Cc1cnn(CCNCC(O)COc2c(Cl)cccc2Cl)c1` (centres undefined), with 81.9%.
For `Cn1cnc(S(=O)(=O)N2C[C@H]3CN(Cc4cccnc4)C[C@H]3C2)c1` the value was -85.8%.
Then `COc1ccc(F)c(CN2CCCC(O)(CNC3CCCCC3)C2=O)c1` (centres undefined), with 70.3%; and `COc1ccccc1OCCCN(C)c1cc(C)nc(N)n1`, with 73.5%; and `O=C1N(c2ccsc2)CCC12CCCN(Cc1ccccn1)C2` (centres undefined), with -30.2%.
`COCCN1CCN(Cc2ccoc2)Cc2cccnc21`: the INHIBITION was 21%.
With `O=S(=O)(c1cccnc1)N1C[C@@H]2COC[C@]2(CN2CCOCC2)C1`, the INHIBITION is recorded as -111%.
For `CCn1ncc(CN2CCCC(C(=O)c3ccc(Cl)cc3)C2)c1C` (centres undefined) the value was 70.5%; for `COCC(=O)NC[C@H]1C[C@@H]2CCN1C[C@@H]2CN1CCc2ccccc2C1`, -27.5%; for `Cn1ncc2c(NC3CCSC3)nc(-c3ccncc3)nc21` (centres undefined), 83.1%.
Regarding `Cc1nc(NCC2CC2)nc2c1COCC21CCN(C)C1` (centres undefined), the INHIBITION is given as -73.6%.
With `COCCn1c(C(=O)NC(C(N)=O)C(C)C)cc2ccccc21` (centres undefined), the INHIBITION is listed as -92%.
Take `Cc1ncsc1CN1C[C@@H]2CN(Cc3cccnc3)CCO[C@@H]2C1`: the INHIBITION is listed as -49.8%.
Then `N#Cc1ccc(S(=O)(=O)NCCn2ccnc2)cc1Cl`, with -39.2%; and `O=C(C1CCCCC1)N1CCO[C@@H]2CNC[C@@H]21`, with -65.1%.
For `COc1cccc(CCNCc2c(C)nn(C)c2N(C)C)c1` the value was 49%; for `OC(COCc1ccc(Cl)cc1)CN1CCC(c2ccn[nH]2)CC1` (centres undefined), 70.9%; for `Cc1cccc(CN2C(=O)C[C@H]3[C@@H]2CCN3Cc2ccccn2)n1`, -22.5%.
Then `Cc1cc(CN2CC[C@H]3C[C@H](C)O[C@@H]3C2)no1`, with -86.2%; and `CCn1nc(C)c(CN2CCNCC2)c1C`, with -86.35%; and `O=C1Nc2ccccc2C12CCN(Cc1cccs1)CC2`, with -14.5%.
`Cn1c(CN2CCCCC2)cc(=O)c(O)c1CN1CCCCC1`: the INHIBITION is reported as 81.8%.
For `CCOCC(O)CN1CCN(C(=O)Cc2ccc(C)nc2)CC1` (centres undefined) the value was -7.76%; for `CCc1cnc(N2CC3(CCN(Cc4ccsc4)C3)C2)nc1`, -19.4%; for `CNC(=O)[C@H]1C[C@@H]2CN(Cc3cccnc3OC)C[C@@H]2N1C(C)C`, 21.8%.
Take `Cc1nc(C2(NCC(=O)NCc3cccs3)CCCCC2)no1`: the INHIBITION was -130%.
For `Cc1cc(C)c(CNc2ncnc3ccsc23)c(=O)[nH]1` the value was -52%.
Then `Cn1cc(CN2CCCC3(CCN(c4cccnc4)C3=O)C2)cn1` (centres undefined), with -131%; and `NCCn1nc(C2CCN(Cc3ccccc3)C2)c2nccnc21` (centres undefined), with 80.4%.
Then `CSC(C)CCN1CCC(n2cc(C3CCCCC3)nn2)CC1` (centres undefined), with 78.4%; and `COc1ncccc1CN1C[C@@H]2CN(c3ncccn3)C[C@@H]2C1`, with 5.48%.
As to `Clc1cc(N2CCN3CCCCC3C2)nc2[nH]ccc12` (centres undefined), the INHIBITION is given as 42.6%.
For `Cc1cnc(N2CCOC3(CCCN(C)C3)C2)nc1` (centres undefined) the value was 14.9%.
With `Fc1ccc(-c2nccnc2C2CCCNC2)cc1` (centres undefined), the INHIBITION stood at 76.6%.
Consider `CN(CC1CCN(CCO)CC1)CC(O)c1ccc(F)c(F)c1` (centres undefined), for which the INHIBITION was determined as 76.5%.
For `Cc1ccc2c(n1)N(C)CCN(Cc1cnn(C)c1)C2`, the INHIBITION worked out at -35.9%.
For `COCC(=O)N1CC[C@H]2[C@H]1CCN2CC(C)C` the value was -34.8%; for `Cc1cnn(CCNCc2ccccc2OCc2cccnc2)c1`, 71.5%; for `Cc1n[nH]c2c1C(c1ccc(O)c(Cl)c1)SCC(=O)N2` (centres undefined), -65.6%.
Then `c1cnc(N2CCOC3(COCCN(Cc4cc[nH]n4)C3)C2)nc1` (centres undefined), with -27.9%; and `CCCn1cc(C(=O)NC(C(=O)O)c2ccccc2C(F)(F)F)c(C)n1` (centres undefined), with -51.5%; and `CC(C)C(NC(=O)c1ccccc1)C(=O)N1CCC2(CC1)OCCO2` (centres undefined), with -37.3%.
Then `c1ccc(COC2C[C@@H]3CN(Cc4cccnc4)C[C@@H]3C2)cc1` (some centres undefined), with -9.68%; and `CN(Cc1ncc(C(C)(C)C)o1)CC1CCCN1c1cccnn1` (centres undefined), with 80.7%.
`Cn1ncc2c1NC(=O)CSC2c1ccc2c(c1)OCO2` (centres undefined): the INHIBITION is -86%.
Regarding `Cc1csc([C@H]2C[C@@H]3CCN(Cc4cc(C)on4)C[C@H]3O2)n1`, the INHIBITION is given as -69.7%.
Take `Cc1noc(C)c1CN1CCOC2(CCCN(c3nccs3)C2)C1` (centres undefined): the INHIBITION is listed as -36.8%.
On to `O=C(c1cnc(-c2ccccc2)s1)N1CCC2(CC1)OCCO2`, for which the INHIBITION is -174%.
Then `Cc1ccc(CN2C[C@@H]3CN(c4ncccn4)C[C@@H]3C2)cc1`, with -62.8%; and `Fc1cnc(N2CCOCC3(CCCNC3)C2)nc1` (centres undefined), with -11.2%.
Then `CCn1ccnc1CN1CCNCC1C` (centres undefined), with -43.7%; and `Cc1nc(N(C)C)nc2c1COCC21CCN(CC2CC2)C1` (centres undefined), with 50.3%; and `O=S(=O)(NC[C@H]1C[C@@H]2CCN1C[C@@H]2CN1CCOCC1)c1ccccc1`, with -71.9%.
As to `CCOCCC(=O)N1C[C@@H]2CC[C@H]1CN(Cc1ccncc1)C2`, the INHIBITION is reported as -31.8%.
Then `CNCCc1nc2cc(Cl)ccc2[nH]1`, with -71%.
For `FC1(F)CCNCC12CCN(c1cccnc1)C2` (centres undefined) the value was 66.6%; for `c1cc(CN2CCOC3(CCCC3)C2)no1`, -101%.
For `CC(C)(C)c1n[nH]c(C2CN(CC3CCC3)CCO2)n1` (centres undefined) the value was -108%; for `CC(C)(O)CNc1ccc(C#N)c(C(F)(F)F)c1`, -74.3%.
Consider `CCC(CC)C(=O)N1CCOC2(CNC2)C1`, for which the INHIBITION is listed as -94.6%.
`NC(Cc1nc(-c2ccccc2)no1)c1ccccc1` (centres undefined): the INHIBITION was -253%.
Regarding `Cc1nc(CN2CCO[C@@H]3CNCC[C@@H]3C2)cs1`, the INHIBITION is on record as -15.7%.
Then `O=C(c1ccnnc1)N1C[C@@H]2OCCN(CCN3CCCC3)[C@@H]2C1`, with -53.7%; and `Cc1ncsc1CN1C[C@@H](OCc2ccccn2)[C@H]2OCCC[C@H]21`, with -244%.
`NCC1CCN(c2nc(C3CCCC3)nc3c2CCNCC3)C1` (centres undefined): the INHIBITION is 93.5%.
For `NCC1CCCN(c2nc(-c3ccccc3)nc3c2CCNCC3)C1` (centres undefined) the value was 85.9%.
Then `CN1CCC(N2CCOC3(CCCC3)C2)C1=O` (centres undefined), with -26.7%; and `Cc1ccc(CN(c2cc(C)nc3nc(C(F)(F)F)nn23)C2CC2)cc1`, with 94%; and `Cc1ncsc1CN1CC[C@H]2C[C@H](c3ccncn3)O[C@@H]2C1`, with -37.3%.
For `c1ccc2sc(N3CCCN(c4ncnc5c4CCNC5)CC3)nc2c1` the value was 85.2%.
Regarding `CCCc1nc(N2CCCC3(CCNC3)C2)c2cnn(C)c2n1` (centres undefined), the INHIBITION was -53.5%.
Then `CC(C)C1CN(c2cccc(C#N)n2)CCCN1CC1CC1` (centres undefined), with 84.3%; and `CC(C)c1cc(N2CCC3(CCN(C)C3)C2)ncn1` (centres undefined), with -27.6%; and `Cc1ccc(C(=O)N2C[C@@H]3CCN(C(C)C)C[C@@H]3C2)cn1`, with -25%.
Turning to `NCC1(c2cccc(C(F)(F)F)c2)CCCC1`, the INHIBITION amounted to 32.6%.
As for `Cc1sc2nc(CCN)nc(N(CCN(C)C)CC3CCCO3)c2c1C` (centres undefined), the INHIBITION amounted to 70.2%.
For `Cc1nc(C)c(CC(=O)N2C[C@H]3CC[C@@H](C2)N(CC2CC2)C3)s1` the value was -79.3%; for `COc1cccc(CN2CCC(CO)(Cc3ccc(Cl)cc3)CC2)c1O`, 89.5%.
Then `Cc1nc(C2(NCC(=O)NC(=O)NCC(F)(F)F)CCCCC2)no1`, with -29.3%.
As for `CC(C)N1CCC(Cn2cc(C(N)=O)cn2)CC1`, the INHIBITION turned out to be -7.48%.
For `c1cnc(N2CC[C@@H]3[C@@H]2CCN3Cc2cccs2)nc1` the value was -56.7%; for `Cc1noc(C)c1CN1CC[C@@H]2O[C@H](COCC(C)C)CC[C@@H]21`, -31.3%.
As for `CCC(=O)NCC(c1ccc(SC)cc1)N1CCc2sccc2C1` (centres undefined), the INHIBITION turned out to be 77.1%.
Then `c1ccc(Oc2nccc3occc23)c(CN2CCCCC2)c1`, with 72.9%.
For `Cc1nc(CN2CCOC3(CCCC3)C2)oc1C` the value was -101%.
For `CCN1CCCC12CCN(Cc1cccnc1OC)CC2`, the INHIBITION was -69.1%.
Then `O=C(CC1CC1)N[C@@H]1CN(Cc2ccncc2)C[C@@H]2CCCO[C@@H]21`, with -86.8%; and `CC(Cc1c(F)cccc1F)NC(=O)CSCC(N)=O` (centres undefined), with -46.4%.
With `C/C(=C\c1ccco1)CN(C)C(C)Cc1ccccn1` (centres undefined), the INHIBITION is given as -54.2%.
Turning to `Cc1ccc(CNC(C)c2cc(F)ccc2N2CCN(C)CC2)o1` (centres undefined), the INHIBITION is recorded as 83.7%.
